The campaign covered roughly 48,000 compounds. About 13,000 (27%) showed an effect of 50% or more. The list shows a part of the results.

The test relates to Wolbachia pipientis. The experiment in a line: Anti-Wolbachia Cell-Based Screen. The conditions noted are these: 5 µM. Format: functional. The arrangement: scale not given: in the data most compounds retested in dose-response had high values.
In the case of `CC(C)(C)N1CC(C(=O)N2CCN(CCn3cccc3)CC2)CC1=O` (configuration not stated), the “Percent Effect” value is given as -2.783%. For `Cc1ccccc1C(=O)N1CCN(c2ccc(-n3cncn3)nn2)CC1` the value was 17.86%; for `FC(F)(F)c1ccc(-c2noc3c2CN(CC2CCCO2)CC3)cc1` (configuration not stated), -4.107%; for `CS(=O)(=O)N1CCO[C@@H]2CN(C(=O)C3CC(F)(F)C3)C[C@@H]2C1`, 99.59%. Next, `CC(C)CCN1CC2(CCN(C(=O)C3(C)CCCCO3)CC2)OC1=O` (configuration not stated): -6.368%; `CS(=O)(=O)NCc1ncn2c1CN(C(=O)C1CCCO1)CCC2` (configuration not stated): 106.6%.

As for `CCC(=O)N1CCN(C(=O)c2ccc(OC)o2)[C@H]2CS(=O)(=O)C[C@H]21`, the “Percent Effect” value was found to be 0.8171%.

In the case of `CCNC(=O)N1C[C@@H]2OCC(=O)N(CC3CCCCC3)[C@@H]2C1`, the “Percent Effect” value is -5.369%. Take `CNC(=O)[C@H]1CC[C@@H]2[C@@H](CCN2C(=O)N(C)C)O1`: the “Percent Effect” value was found to be -9.576%.

`O=C(CS(=O)(=O)Cc1ccccc1)NC1CCCCNC1=O` (configuration not stated): the “Percent Effect” value was 109%. For `CCOCc1nc(-c2ccc(F)cc2Cl)n(C2CCN(C)CC2)n1` the value was 110.7%. Consider `CN(C)c1cc(C(=O)NCC2(c3cccc(F)c3)CCOCC2)ccn1`, for which the “Percent Effect” value was -10.3%. Next, `Cc1ccc(C)c(OCC(O)Cn2ncc3cnn(C)c(=O)c32)c1` (configuration not stated): -5.252%. As for `Cc1cc(CN2CCc3nn(C(C)C)c(=O)cc3C2)no1`, the “Percent Effect” value is listed as -4.35%.

Regarding `Cc1ncccc1C(=O)NC1(c2cccc(F)c2)CCOCC1`, the “Percent Effect” value is given as -2.77%.

As to `CN(CCO)Cc1nnc(C2CCN(C(=O)C3CCOCC3)CC2)n1C`, the “Percent Effect” value came out at -7.962%.

As to `CCNC(=O)N1CCC(NC(=O)NCCc2cc3ccccc3o2)C1` (configuration not stated), the “Percent Effect” value worked out at -2.435%. Turning to `Cc1cnc2n(c1=O)C(CC(=O)NCc1cccnc1)CS2` (configuration not stated), the “Percent Effect” value stood at 115%.

As for `CN1CCN(C(=O)c2ccc(=O)n(C)c2)Cc2ccccc21`, the “Percent Effect” value was -3.616%. Next, `CCN1C[C@@H]2CN(C(=O)C3CC=CC3)C[C@@H]2C1=O`: 14.39%. For `CCN1CC2(CC1=O)CN(C(=O)NC)CCN(S(C)(=O)=O)C2` (configuration not stated) the value was 1.458%; for `CN(C)CCO[C@H]1CN(CC2CC2)[C@@H]2CCCO[C@H]12.O=C(O)C(F)(F)F.O=C(O)C(F)(F)F`, 109%; for `CCN(C(=O)c1cccc2c1OCO2)c1ccccc1`, -1.465%.

As to `CS(=O)(=O)N[C@@H]1COC[C@@H]2CN(Cc3ccco3)C[C@@H]21`, the “Percent Effect” value came out at 121.7%. In the case of `CN1CCN(C2COC3(CCN(CC4CC4)CC3)C2)CC1.O=C(O)C(F)(F)F.O=C(O)C(F)(F)F.O=C(O)C(F)(F)F` (configuration not stated), the “Percent Effect” value is reported as -10.32%. Next, `CC(C)CNC(=O)[C@H]1CCS(=O)(=O)[C@@H]2CN(CC(C)C)C[C@H]12.O=C(O)C(F)(F)F`: 102.6%.

For `CN(C)C(=O)C1CCN(C2CCN(CC3CCC3)CC2)CC1.O=C(O)C(F)(F)F.O=C(O)C(F)(F)F`, the “Percent Effect” value is reported as 115.1%. For `CC(C)NC(=O)N1CCC2(CC1)[C@@H]1CN(C(=O)N(C)C)C[C@@H]1C(=O)N2C` the value was -31.71%. For `CCCN1CCC(CC(=O)N2CC(C)(C)[C@@](C)(O)C2)CC1` the value was 2.3%.

For `Cc1cccc(C(C(=O)N2CC(c3ccncc3)C2)N(C)C)c1` (configuration not stated), the “Percent Effect” value is recorded as -5.316%.

Regarding `O=C(c1ccc(C2CCCO2)s1)N1CCS(=O)(=O)CC1` (configuration not stated), the “Percent Effect” value is on record as -17.24%. As to `C[C@@H]1C[C@H]2CN(C(=O)C3=CCCCC3)C[C@H]2O1`, the “Percent Effect” value was 0.662%. For `CCN(CC)CC[C@H]1CN(C(=O)CC(C)(C)C)CC[C@H]1CC(=O)O` the value was -10.9%; for `O=C(CCN1CCCO1)N1CC[C@@H](CNC(=O)N2CCCC2)[C@H](O)C1`, 5.965%; for `Cc1nc2c(c(=O)n1C)CN(C(=O)C1CCCN(C(=O)N(C)C)C1)C2` (configuration not stated), 1.11%. For `Cc1ccc(C(=O)NC2CCN(Cc3noc(CC(C)C)n3)CC2)s1`, the “Percent Effect” value is recorded as 3.066%.

For the compound `CCNC(=O)[C@@H]1C[C@@H](NC(=O)Cc2ccncc2)CN1Cc1ccsc1`, the “Percent Effect” value was -6.435%.

As to `Cc1n[nH]c(C)c1-c1cc(-c2cc[nH]c2)nc(N)c1C#N`, the “Percent Effect” value was found to be 123.5%.

On to `Cc1cccnc1C(NC(=O)CNC(=O)c1ccoc1C)C(C)C` (configuration not stated), for which the “Percent Effect” value is -9.405%. For `CCOCCCNC(=O)NC(C)c1ccc(-n2cncn2)cc1` (configuration not stated) the value was -14.96%; for `COCCS(=O)(=O)N(Cc1cscn1)c1ccccc1`, -16.91%. Regarding `CN(C)CCO[C@@H]1CC[C@H]2[C@H]1OCCN2C(=O)c1ccnnc1.O=C(O)C(F)(F)F`, the “Percent Effect” value amounted to 98%.

With `Cc1cccc(C(=O)N2CCCCC2c2[nH]ncc2S(C)(=O)=O)c1` (configuration not stated), the “Percent Effect” value is given as 98.38%.

Take `CS(=O)(=O)NCCCSCc1cccc2cccnc12`: the “Percent Effect” value is -10.2%. For `CCNC(=O)c1ccnc(N2CCCC(COc3ccccc3C)C2)c1` (configuration not stated) the value was 3.224%; for `CNc1cc2c(nn1)CCN(C(=O)c1cccc3c1OCCO3)C2`, 94.51%; for `CSc1ccc(C(=O)N2C[C@H]3CC[C@@H]2CN(Cc2ccccc2)C3)cc1`, 17.05%.

(Values after ChEMBL document CHEMBL3988442, “University of Dundee, Small-Polar-MMV Screening Library” (2021).)
